For 107 compounds, displacement results are on record in PubChem BioAssay AID1240 (Sanford-Burnham Center for Chemical Genomics, 2008).

The whole screen tested about 50,000 compounds, of which about 800 (1.6%) showed an effect of 50% or more. Shown is part of a subset that was picked to be rich in strong results.

Sequence of Bcl-2-like protein 10 (Homo sapiens) (Q9HD36 whole entry, looked up): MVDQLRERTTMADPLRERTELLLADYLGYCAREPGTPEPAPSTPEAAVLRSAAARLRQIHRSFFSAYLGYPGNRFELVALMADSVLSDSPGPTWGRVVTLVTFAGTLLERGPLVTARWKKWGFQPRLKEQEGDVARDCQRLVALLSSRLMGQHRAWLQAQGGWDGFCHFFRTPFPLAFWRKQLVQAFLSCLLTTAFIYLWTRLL

The assay has as its target Bcl-2-like protein 10 (Homo sapiens) (UniProt Q9HD36). The assay can be described thus: TR3 peptide-Bcl-B binding displacers, biochemical primary FP assay, phenotype converters (AID 1240).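 Further: 0% = Bcl-B with tracer peptide and DMSO and 100% = tracer peptide lacking Bcl-B.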 The settings on record: GST-Bcl-B / FITC-TR3 peptide fluorescence polarization; stronger effect = higher value; compound at 3.75 mg/L. Background: Polarisation of emitted light reports the rotation of a fluorescent probe.
As for `S=c1n(CN2CCOCC2)nnn1-c1ccccc1`, the displacement is -5.3%.
As for `N#Cc1c(/N=C\c2ccc(N3CCOCC3)c([N+](=O)[O-])c2)sc2c1CCCC2`, the figure is 81.3%.
The same measure for `COc1cc(/C=C2/C(=O)NC(=O)N(c3ccc(C)cc3)C2=O)ccc1OCCOc1ccc([N+](=O)[O-])cc1`: 10.8%.
The same measure for `O=C(O)c1ccc(-c2ccc(C=C3C(=O)c4ccccc4C3=O)o2)cc1Cl`: 25.2%.
Turning to `O=c1[nH]c(=O)n(-c2ccccc2F)c(O)c1C=Nc1ccc(Cl)cc1`, the displacement was -1.4%.
As for `O=C1NC(=O)N(c2ccccc2)C(=O)/C1=C\c1ccc(Cl)cc1`, the figure is 1.4%; as for `COc1ccccc1/C=C1\SC(=S)N(Cc2ccco2)C1=O`, 1%; as for `C(=C\c1ccco1)/C=N/Nc1nnc2c(n1)[nH]c1ccccc12`, -1.8%.
As for `COc1cccc(C(=O)Nc2ccc(Cl)c(-c3nc4cc(Cl)ccc4o3)c2)c1`, the figure is 105%; as for `COc1ccc(-c2nn(-c3ccccc3)cc2C=O)cc1[N+](=O)[O-]`, -1.7%; as for `O=C(Nc1ccc2c(c1)Cc1ccccc1-2)c1ccncc1`, -3.2%.
On to `COc1ccc(N2C(=O)NC(=O)/C(=C/c3ccc(OCCOc4ccc(C)cc4)c(OC)c3)C2=O)cc1`, for which the displacement was 12.8%.
For `COc1ccc(CC(=O)Nc2sc3c(c2C(=O)Nc2ccccc2Cl)CCCC3)cc1`, the displacement was -9.7%.
As for `CCN1C(=O)/C(=C\c2ccc(OCc3ccccc3Cl)cc2)SC1=S`, the figure is 15.9%; as for `COc1cc(/C=C2\C(=O)NC(=O)N(c3cccc(Br)c3)C2=O)cc(Cl)c1O`, 4.4%; as for `COc1ccc(N2C(=O)/C(=C/c3ccc(OC)c(OC)c3)SC2=S)cc1`, 6.5%.
The same measure for `C/C(=N\NC(=O)c1ccccn1)c1ccc(F)cc1`: -18.6%; for `Cc1ccc(Nc2ccc([N+](=O)[O-])ccc2=O)cc1`: 136%; for `O=C1C2CCCCC2C(=O)N1CC(=O)N1c2ccccc2Sc2ccc(C(F)(F)F)cc21` (configuration not stated): -14.3%.
The same measure for `CC(C)c1ccc(N2C(=O)NC(=O)/C(=C/c3ccccc3O)C2=O)cc1`: 0.6%.
In the case of `O=C(Oc1ccc(/C=N/O)cc1)c1ccc(Br)cc1`, the displacement stood at 1.6%.
As for `COc1cc(OC)c(OC)cc1/C=C/c1cc(C(F)(F)F)[nH]c(=O)n1`, the figure is 7.5%.
Turning to `O=C(NC(NC(=S)Nc1cccc2ccccc12)C(Cl)(Cl)Cl)c1ccccc1` (configuration not stated), the displacement stood at 18.6%.
As for `O=C1NC(=O)N(c2ccccc2)C(=O)/C1=C\c1ccc(-c2ccc(F)cc2)o1`, the figure is 137%; as for `C/C(=C\C(=O)c1ccc(Cl)cc1)Nc1ccc(Br)c(C)c1`, 4.4%; as for `CCCN=C(C)c1c(C)[nH]n(-c2nc3ccccc3s2)c1=O`, 68.8%.
For the compound `COc1ccc(-c2nn(-c3ccccc3)cc2/C=C2\N=C(c3ccccc3)OC2=O)cc1[N+](=O)[O-]`, the displacement was found to be 93.8%.
On to `O=C(NC1CCCCC1)c1ccc2nc3ccccc3nc2c1`, for which the displacement amounted to 81.5%.
The same measure for `CC(=O)c1cc2c(N)c(C(=O)c3ccc(Br)cc3)sc2nc1C`: 10.1%; for `O=C(NC1CCN(Cc2ccccc2)CC1)c1ccc(F)cc1`: 2.6%; for `Cc1ccc(/C=C/C(=O)Nc2ccc([N+](=O)[O-])cc2)o1`: 11.8%.
The same measure for `Cc1ccc(C(=O)Nc2ccc(N3CCOCC3)cc2)cc1C`: 0.3%.
With `CCCCOC(=O)c1sc2nc(N)c(C#N)c(-c3ccc(OC)c(OC)c3)c2c1N`, the displacement is 167%.
As for `COc1ccc(-c2cc(C(F)(F)F)n3nc(C(=O)NCCCn4ccnc4)c(Cl)c3n2)cc1`, the figure is 105%; as for `O=C(CN1C(=O)/C(=C/c2cccc(Br)c2)SC1=S)Nc1cccnc1`, 9.6%; as for `O=c1[nH]c(=O)n(Cc2ccc(F)cc2)c(O)c1/C=C1/C=CC=N1`, 32%.
As for `COc1cccc(Nc2nc(-c3ccc(S(=O)(=O)N4CCOCC4)cc3)cs2)c1`, the figure is 10.4%; as for `O=C1S/C(=C/c2ccc(Cl)c(Cl)c2)C(=O)N1c1ccccc1`, 17.9%.
As for `O=C(Nc1ccc(N2CCOCC2)cc1)c1ccc(-c2ccc(Cl)cc2Cl)o1`, the figure is -4.5%; as for `COc1ccc(C(=O)N2CCN(Cc3cccc(Oc4ccccc4)c3)CC2)cc1OC`, 6.4%.
As to `COc1ccc(C(=O)N=Nc2c(O)[nH]c3c(C)cc(Br)cc23)cc1`, the displacement came out at 3%.
As to `CCOC(=O)/C(C#N)=C\c1c(C)c(C)c(/C=C(/C#N)C(=O)OCC)c(C)c1C`, the displacement is 7.7%.
The same measure for `O=C(CCN1C(=O)/C(=C/c2cccs2)SC1=S)Nc1ccc(F)cc1`: 10.6%; for `O=C1c2[nH]nc(-c3ccccc3)c2C(c2ccccc2F)N1c1ccccc1` (configuration not stated): -3.9%.
The same measure for `O=C1c2cccc([N+](=O)[O-])c2C(=O)N1c1ccncc1`: -2.3%.
The same measure for `CCCCOc1ccc(/C=C2\SC(=S)N(C(C)C(=O)O)C2=O)cc1OC` (configuration not stated): 3.8%; for `CCOc1ccc(C(=O)Nc2cc(OC)ccc2OC)cc1Br`: -9%; for `CCOC(=O)C1=C(O)/C(=C/c2cccc([N+](=O)[O-])c2)N=C1C`: 129%.
`Cc1cccc(N/C=C/C(=O)c2ccc(Cl)cc2)c1`: the displacement is -2.2%.
Consider `CC(Oc1ccc2oc(-c3ccccc3)c(C(=O)O)c2c1)C(=O)O` (configuration not stated), for which the displacement came out at 59.2%.
As for `CC1(C)CC(NC(=S)Nc2cccc(Cl)c2)CC(C)(C)N1`, the figure is -3.3%.
The same measure for `Cc1ccc(N(CC(=O)NC(C)c2ccccc2)S(C)(=O)=O)cc1Cl` (configuration not stated): -1.3%; for `O=C(O)c1c(F)c(F)c(F)c(F)c1-c1ccc(Cl)cc1`: 11.8%; for `Cc1nn(-c2ccccc2)c(C)c1/C=N/O`: 3.2%.
With `COc1ccc(N2C(=O)NC(=O)/C(=C/c3ccc(-c4ccc(F)cc4)o3)C2=O)cc1`, the displacement turned out to be 100%.
As for `CCOC(=O)C1=C(O)/C(=C\c2ccc([N+](=O)[O-])cc2)N=C1C`, the figure is 1.5%; as for `CN(C)c1ccnc2sc(C(=O)c3ccc(Br)cc3)c(N)c12`, 10%.
As for `CCOC(=O)C1=CN(c2ccc(OCC)cc2)C=C(C(=O)OCC)C1c1ccccc1F`, the figure is -12.6%.
Consider `Cc1c(NC(=O)c2cccs2)cccc1-c1nc2ncccc2o1`, for which the displacement is 3.8%.
With `O=C(Nc1ccc(-c2nc3ncccc3o2)cc1)c1cccc(OCc2ccccc2)c1`, the displacement amounted to 110%.
The same measure for `CC1=C(C(=O)OC(C)C)C(c2ccccc2Cl)C2=C(CCCC2=O)N1` (configuration not stated): 0%.
The same measure for `CN(C)c1ccc(NS(=O)(=O)c2ccccc2[N+](=O)[O-])cc1`: 9.8%.
The same measure for `CC1=CC(=O)C=C/C1=N\OS(=O)(=O)c1ccccc1`: 25.4%; for `COc1ccc(/C=C/C(=O)Nc2ccc(Br)cc2C(=O)c2cc(OC)c(OC)c(OC)c2)cc1OC`: 1.6%.
Take `O=C(NCCO)/C(=C/c1cccc([N+](=O)[O-])c1)NC(=O)c1cccs1`: the displacement was 0%.
On to `Cc1occc1C(=O)NC1CCCCCC1`, for which the displacement is -13.4%.
Take `COc1cc([N+](=O)[O-])ccc1-c1ccc(/C=C(/C#N)C(=O)Nc2cccc(Br)c2)o1`: the displacement is 92.4%.
As for `Cc1ccc(/C=C/C(=O)Nc2cccc3ncccc23)o1`, the figure is 27.1%.
Consider `CCOC(=O)c1c(NC(=O)C2CCCO2)sc(C(=O)N(CC)CC)c1C` (configuration not stated), for which the displacement was -4%.
As for `N/C(=N\OC(=O)c1ccc(Cl)c([N+](=O)[O-])c1)c1ccccc1`, the figure is -3.2%; as for `COc1ccccc1C/C(N)=N/OC(=O)COc1ccc2ccccc2c1`, 5.6%.
Turning to `CC1=C(C(=O)Nc2ccc(Cl)cc2)C(c2ccc([N+](=O)[O-])cc2)NC(=O)N1` (configuration not stated), the displacement amounted to 124%.
The same measure for `Cc1cc(Cl)ccc1NC(=O)Cc1ccccc1`: -10%; for `COc1ccc(-n2nnnc2C(Cl)(Cl)c2nnnn2-c2ccc(OC)cc2)cc1`: 5.8%; for `COc1cccc(/C=C2\N=C(c3ccccc3OC)OC2=O)c1`: -6%.
The same measure for `CC(=O)N/N=C/c1cc(C)n(-c2ccc(Cl)cc2Cl)c1C`: -7.1%; for `O=[N+]([O-])c1cccc(Cl)c1N1CCOCC1`: 3.9%.
As for `Cc1ccc2nsnc2c1NC(=O)c1ccc(Br)o1`, the figure is 15.6%; as for `O=C1OC(c2ccc(NC(=O)C(F)(F)F)cc2)(c2ccc(NC(=O)C(F)(F)F)cc2)c2ccccc21`, 4.8%.
Consider `CN1CCN(CC(=O)N2CCn3c4c(c5cc(C6CCCCC6)ccc53)CCCC42)CC1` (configuration not stated), for which the displacement came to 60.9%.
Regarding `CCOc1ccc(C=C2C(=O)NC(=O)NC2=O)cc1OCC`, the displacement is 14.1%.
In the case of `CCN(CC)CCC(=O)c1ccc2c(c1)OCO2`, the displacement came out at -5.3%.
As for `Cc1ccc(C(=O)O)cc1N1C(=O)c2ccccc2C1=O`, the figure is 7%; as for `COc1ccc([N+](=O)[O-])cc1-c1ccc(/C=C(/C#N)C(=O)Nc2cccc(Br)c2)o1`, 7.6%.
For the compound `O=C(N/N=C/c1ccccc1)c1cc(Br)ccc1O`, the displacement is 7.4%.
As for `CCCCNc1ccc2c3c(cc(=O)n2C)-c2ccccc2C(=O)c13`, the figure is 129%; as for `Cn1c(=O)cc2c3c(c(Nc4cccc(Cl)c4)ccc31)C(=O)c1ccccc1-2`, 15.7%.
For the compound `CCN(CC)CCN1C(=O)C(O)=C(C(=O)/C=C/c2ccccc2)C1c1ccccc1[N+](=O)[O-]` (configuration not stated), the displacement was 3.2%.
As for `O=C1CC(Nc2ccc(F)cc2)C(=O)N1c1ccccc1C(F)(F)F` (configuration not stated), the displacement turned out to be 1.1%.
The same measure for `c1ccc(-n2ncnc2-c2ccc3c(c2)OCO3)cc1`: 4.4%; for `CC(C)(C)OC(=O)C1C(=O)CC(C)(O)C(C(=O)OC(C)(C)C)C1c1ccccc1` (configuration not stated): -1.3%; for `COc1cc(N=Cc2c(O)n(-c3ccc(Cl)cc3)c(=O)[nH]c2=O)cc(OC)c1`: 70.5%.
Take `NC1=NC(=O)/C(=C\C=C\c2ccccc2)S1`: the displacement stood at 154%.
As for `C=CCOC(=O)C1=C(C)NC(C)=C(C(=O)OCC=C)C1c1ccc(C)o1`, the figure is 12.2%; as for `CN1CCc2c(sc3c2C(=O)NC(c2ccc4ccccc4c2)N3)C1` (configuration not stated), 83%.
Regarding `COC(=O)c1ccc(C(=O)OC)c(NC(=O)Cc2ccccc2[N+](=O)[O-])c1`, the displacement turned out to be 14.7%.
Take `O=C(COc1ccc(Cl)cc1)Nc1ccc2c(c1)Cc1ccccc1-2`: the displacement is 5.4%.
On to `CCSc1nc2ccccc2n1Cc1ccc(OC)c([N+](=O)[O-])c1`, for which the displacement was determined as 10.5%.
In the case of `COc1ccc(-n2cnc3cc(Nc4nnc(C)c5ccccc45)ccc32)cc1`, the displacement was 0.8%.
As for `N#Cc1ccccc1NC(=O)c1ccc(-c2ccccc2)cc1`, the figure is 12.6%; as for `CCOc1ccc(C(=O)Nc2ccc(-c3nc4ccc(C)cc4o3)cc2)cc1Cl`, 104%; as for `COc1ccc(/C=c2\sc3nnc(-c4ccc(C)cc4)n3c2=O)c(OC)c1`, 73.8%.
As for `COc1cc(C2NC(=O)c3c(sc4c3CCN(C)C4)N2)cc(OC)c1OC` (configuration not stated), the figure is 3.2%; as for `Cc1ccc(N2CCCCC2)c2c1C(=O)c1ccccc1C2=O`, 1.1%; as for `Cc1ccc(/C=C2\CCC/C(=C\c3ccc(C)o3)C2=O)o1`, 15.2%.
The same measure for `CC(=O)c1cccc(NC(=O)CC2S/C(=N\N=C\c3cccs3)NC2=O)c1` (configuration not stated): -3.9%.
`CCOC(=O)C1=C(C)N=c2s/c(=C\c3ccccc3)c(=O)n2C1c1ccc(Cl)cc1` (configuration not stated): the displacement came to 3.8%.
